Results taken from PubChem BioAssay (Tox21).
Values joined by “and” are separate entries in the source; they are usually repeats but may differ in a detail not shown here. Equal entries are not always repeated. Results filed as inconclusive are left out. Where a call stands in place of a potency, no number is given. A structure can be active in one record and inactive in another. Active and inactive are the calls of the source. Unless noted, calls come from the whole dose curve; as a rule, active = well fitted curve in the direction sought with a large enough effect in the repeat runs; inconclusive = weak or mixed curves; inactive = no such curve, though single readings can be large; an effect the other way counts as inactive or inconclusive.

Experiments:
[1] = qHTS assay to identify small molecule antagonists of the glucocorticoid receptor (GR) signaling pathway - cell viability counter screen (AID 720693); note: nearly all actives have a fitted effect of over 55% in size
[2] = qHTS assay for identifying genotoxic compounds that show differential cytotoxicity against isogenic chicken DT40 cell lines with known DNA damage response pathways - wild type cell line (AID 743012); note: nearly all actives have a fitted effect of over 60% in size; note: potency is the fitted concentration of half-maximal effect
Procedure, shortened: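 Viability by ATP luminescence (CellTiter-Glo, 30 min RT) after 40 h compound treatment at 37 C/5% CO2, using 300 parental DNA repair-proficient DT40 cells per well.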

[3] = qHTS assay for identifying genotoxic compounds that show differential cytotoxicity against isogenic chicken DT40 cell lines with known DNA damage response pathways - Rev3 mutant cell line (AID 743014); note: nearly all actives have a fitted effect of over 55% in size; note: potency is the fitted concentration of half-maximal effect
[4] = qHTS assay to identify small molecule antagonists of the androgen receptor (AR) signaling pathway - cell viability counter screen (AID 743033; note: nearly all actives have a fitted effect of over 45% in size)
[5] = qHTS assay to identify small molecule antagonists of the androgen receptor (AR) signaling pathway using the MDA cell line - cell viability counter screen (AID 743041; note: nearly all actives have a fitted effect of over 45% in size; note: potency is the fitted concentration of half-maximal effect)
Procedure, shortened: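 Viability read by CellTiter-Fluor fluorescence in the same wells as the antagonist screen, added after 15.5 h of a 16 h, 37C exposure. Human breast carcinoma MDA-kb2 AR-luc cells, compounds co-dosed with agonist R1881.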

[6] = qHTS assay to identify small molecule antagonists of the thyroid receptor (TR) signaling pathway - cell viability counter screen (AID 743064); note: nearly all actives have a fitted effect of over 50% in size
Procedure, shortened: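 Same-well viability check: GH3.TRE-Luc cells stimulated with 1 nM T3 alongside test compound for 23.5 h, followed by CellTiter-Fluor fluorescence.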

[7] = qHTS assay to identify small molecule antagonists of the thyroid receptor (TR) signaling pathway (AID 743065); note: nearly all actives have a fitted effect of over 55% in size; note: potency is the fitted concentration of half-maximal effect
Procedure, shortened: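 Antagonism measured as loss of luciferase signal in GH3 cells stably carrying a TRE-luciferase reporter, co-treated with compound and T3 (1 nM final) for 23.5 h at 37 C. Viability was read in the same well by CellTiter-Fluor.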

[8] = tested on: thyroid hormone receptor (rat, GH3 cells); assay: qHTS assay to identify small molecule agonists of the thyroid receptor (TR) signaling pathway (AID 743066; calls by dose curve)
[9] = target: Estrogen receptor (Homo sapiens) (UniProt P03372); assay: qHTS assay to identify small molecule antagonists of the estrogen receptor alpha (ER-alpha) signaling pathway (AID 743069; active = well fitted curve in the direction sought with a large enough effect in the signal ratio in the repeat runs, not every such curve was filed as active; the % refers to the signal ratio)
Chain of Estrogen receptor (Homo sapiens) (P03372 whole entry, looked up): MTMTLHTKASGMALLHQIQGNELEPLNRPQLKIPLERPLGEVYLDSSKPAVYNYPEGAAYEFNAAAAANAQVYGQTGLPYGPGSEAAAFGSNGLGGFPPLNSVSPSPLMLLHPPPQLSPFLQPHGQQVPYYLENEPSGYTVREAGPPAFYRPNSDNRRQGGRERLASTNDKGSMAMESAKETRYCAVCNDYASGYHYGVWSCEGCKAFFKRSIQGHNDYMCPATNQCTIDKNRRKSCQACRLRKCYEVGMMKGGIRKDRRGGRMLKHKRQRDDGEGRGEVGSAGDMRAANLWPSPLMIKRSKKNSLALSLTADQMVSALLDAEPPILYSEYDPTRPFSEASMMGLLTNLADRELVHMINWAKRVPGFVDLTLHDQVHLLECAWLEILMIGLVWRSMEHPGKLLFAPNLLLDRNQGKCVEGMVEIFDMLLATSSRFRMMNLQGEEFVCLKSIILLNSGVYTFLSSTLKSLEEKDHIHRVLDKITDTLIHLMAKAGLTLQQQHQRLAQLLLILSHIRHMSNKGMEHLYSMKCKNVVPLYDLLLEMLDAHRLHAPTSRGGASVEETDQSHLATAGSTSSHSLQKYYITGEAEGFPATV
Procedure, shortened: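 Antagonist mode: compounds in DMSO were co-added with 17beta-estradiol to ER-alpha-bla HEK293 cells (2% charcoal-stripped serum) and left 18 h at 37C. Reporter inhibition was measured as FRET fluorescence after 2 h LiveBLAzer substrate at room temperature.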

[10] = qHTS assay to identify small molecule antagonists of the estrogen receptor alpha (ER-alpha) signaling pathway - cell viability counter screen (AID 743074; calls by dose curve;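 note: HEK293 cells carrying ER-alpha-UAS-bla reporter stimulated with 17beta-estradiol; nearly all actives have a fitted effect of over 45% in size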; note: potency is the fitted concentration of half-maximal effect)
[11] = target: Estrogen receptor (Homo sapiens) (UniProt P03372); assay: qHTS assay to identify small molecule agonists of the estrogen receptor alpha (ER-alpha) signaling pathway (AID 743075; calls by dose curve;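 note: HEK293 GripTite cells with ER-alpha and UAS-driven beta-lactamase reporter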)
[12] = target: Estrogen receptor (Homo sapiens) (UniProt P03372); assay: qHTS assay to identify small molecule agonists of the estrogen receptor alpha (ER-alpha) signaling pathway using the BG1 cell line (AID 743079); note: nearly all actives have a fitted effect of over 20% in size; note: potency is the fitted concentration of half-maximal effect
[13] = qHTS assay to identify small molecule antagonists of the estrogen receptor alpha (ER-alpha) signaling pathway using the BG1 cell line (AID 743080; calls by dose curve;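 note: BG1 cells stimulated with 17beta-estradiol alongside compound; series mostly up to about 70 µM; nearly all actives have a fitted effect of over 25% in size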)
Procedure, shortened: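 Endogenous full-length ER-alpha in BG1-Luc-4E2 cells drives a stably integrated 4×ERE luciferase gene; compounds were tested against 17beta-estradiol over 21.5 h, with luminescence and multiplexed viability fluorescence recorded.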

[14] = qHTS assay to identify small molecule antagonists of the estrogen receptor alpha (ER-alpha) signaling pathway using the BG1 cell line - cell viability counter screen (AID 743081);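 note: compound given together with 17beta-estradiol as the ER stimulus; series mostly up to about 70 µM; nearly all actives have a fitted effect of over 45% in size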
[15] = target: Aromatase (Homo sapiens) (UniProt P11511); assay: qHTS assay to identify aromatase inhibitors (AID 743083); note: nearly all actives have a fitted effect of over 55% in size; note: potency is the fitted concentration of half-maximal effect
Chain of Aromatase (Homo sapiens) (P11511 whole entry, looked up): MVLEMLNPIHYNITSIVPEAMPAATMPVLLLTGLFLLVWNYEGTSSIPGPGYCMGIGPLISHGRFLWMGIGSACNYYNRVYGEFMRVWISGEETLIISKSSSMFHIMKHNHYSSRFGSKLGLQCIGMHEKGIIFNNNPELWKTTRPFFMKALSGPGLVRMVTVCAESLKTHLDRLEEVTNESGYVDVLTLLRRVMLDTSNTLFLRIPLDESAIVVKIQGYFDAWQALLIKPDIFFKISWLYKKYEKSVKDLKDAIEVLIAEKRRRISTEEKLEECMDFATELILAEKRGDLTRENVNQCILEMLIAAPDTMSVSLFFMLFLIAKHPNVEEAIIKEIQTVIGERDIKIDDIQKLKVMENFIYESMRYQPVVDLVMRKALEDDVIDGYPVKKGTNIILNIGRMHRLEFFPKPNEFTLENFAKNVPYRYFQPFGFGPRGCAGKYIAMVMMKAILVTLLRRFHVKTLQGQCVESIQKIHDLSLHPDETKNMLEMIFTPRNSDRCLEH

[16] = qHTS assay for identifying genotoxic compounds that show differential cytotoxicity against isogenic chicken DT40 cell lines with known DNA damage response pathways - Rad54/Ku70 mutant cell line (AID 743015); note: nearly all actives have a fitted effect of over 60% in size; note: potency is the fitted concentration of half-maximal effect
[17] = target: Androgen receptor (Homo sapiens) (UniProt P10275); assay: qHTS assay to identify small molecule antagonists of the androgen receptor (AR) signaling pathway (AID 743035; active = well fitted inhibition curve with a large enough effect in the signal ratio in the repeat runs, not every such curve was filed as active; the % refers to the signal ratio)
Chain of Androgen receptor (Homo sapiens) (P10275 whole entry, looked up): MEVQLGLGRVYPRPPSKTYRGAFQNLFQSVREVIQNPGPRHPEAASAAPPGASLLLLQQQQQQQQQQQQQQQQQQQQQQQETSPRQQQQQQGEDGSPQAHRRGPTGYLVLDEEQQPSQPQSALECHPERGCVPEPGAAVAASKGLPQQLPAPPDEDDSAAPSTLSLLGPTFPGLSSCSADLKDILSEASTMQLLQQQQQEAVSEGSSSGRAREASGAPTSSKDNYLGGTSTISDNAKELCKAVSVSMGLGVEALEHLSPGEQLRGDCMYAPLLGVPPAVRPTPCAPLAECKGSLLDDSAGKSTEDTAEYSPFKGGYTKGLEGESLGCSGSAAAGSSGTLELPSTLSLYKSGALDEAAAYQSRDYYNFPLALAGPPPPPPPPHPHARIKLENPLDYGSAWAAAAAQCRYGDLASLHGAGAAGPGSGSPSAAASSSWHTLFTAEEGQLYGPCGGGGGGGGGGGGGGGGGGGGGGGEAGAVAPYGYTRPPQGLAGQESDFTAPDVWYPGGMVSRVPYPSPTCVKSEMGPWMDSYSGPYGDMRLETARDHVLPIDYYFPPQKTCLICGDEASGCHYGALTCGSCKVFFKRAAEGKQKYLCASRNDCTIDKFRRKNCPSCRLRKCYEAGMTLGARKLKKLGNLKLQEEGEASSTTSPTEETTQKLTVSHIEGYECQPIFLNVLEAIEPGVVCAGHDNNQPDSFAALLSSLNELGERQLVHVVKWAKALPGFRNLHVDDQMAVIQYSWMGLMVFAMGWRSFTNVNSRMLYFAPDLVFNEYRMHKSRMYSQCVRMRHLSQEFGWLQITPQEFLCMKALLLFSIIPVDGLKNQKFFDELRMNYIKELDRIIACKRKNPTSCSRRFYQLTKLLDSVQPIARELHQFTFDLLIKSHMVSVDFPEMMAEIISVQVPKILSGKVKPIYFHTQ
Procedure, shortened: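 Antagonist mode: AR-bla HEK293 cells co-treated with test compounds and agonist R1881 for 16 h at 37C, 5% CO2. Beta-lactamase activity read as FRET fluorescence after 2 h room-temperature substrate loading.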

[18] = target: Androgen receptor (Homo sapiens) (UniProt P10275); assay: qHTS assay to identify small molecule antagonists of the androgen receptor (AR) signaling pathway using the MDA cell line (AID 743042; note: nearly all actives have a fitted effect of over 55% in size)
Procedure, shortened: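 Antagonist mode: compounds plus R1881 agonist added to MDA-kb2 AR-luc cells, incubated 16 h at 37C. Luciferase reporter luminescence quantified, with multiplexed CellTiter-Fluor readout for cell viability.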

Structure (SMILES)	Potency [1]	Potency [2]	Potency [3]	Potency [4]	Potency [5]	Potency [6]	Potency [7]	Potency [8]	Potency [9]	Potency [10]	Potency [11]	Potency [12]	Potency [13]	Potency [14]	Potency [15]	Potency [16]	Potency [17]	Potency [18]
CNC[C@H](O)c1ccc(O)c(O)c1	inactive	29.8 µM (active)	inactive	inactive	inactive	inactive	inactive	inactive	inactive	inactive	inactive	inactive	inactive	inactive	inactive			
O=C(O)CCCCCCCCCCCC(=O)O	inactive	inactive	inactive	inactive	inactive		inactive	inactive		inactive and 4.36 µM (active)				inactive	inactive	inactive		
Cc1ccc([N+](=O)[O-])c(C)c1	inactive	inactive	inactive	inactive	inactive		inactive	inactive	inactive	inactive	inactive	inactive and 68.6 µM (active)	inactive	inactive	inactive	inactive		
C=C[Si](OCCOC)(OCCOC)OCCOC	inactive	43.3 µM (active)	inactive and 30.6 µM (active)	inactive	inactive		inactive	inactive	inactive	inactive	inactive	inactive	inactive	inactive	inactive	inactive and 30.6 µM (active)		
CCC/C=C/C=O	inactive		inactive	inactive	inactive	inactive	inactive	inactive	inactive	inactive	inactive	inactive	inactive	inactive	inactive	inactive	inactive	inactive
Nc1ccc(N)c(Cl)c1	inactive	68.5 µM (active) and inactive	61 µM (active) and inactive			inactive	inactive	inactive		inactive			inactive	inactive	61 µM (active) and inactive	inactive		
C=C[C@@]1(C)CC(=O)[C@]2(O)[C@@]3(C)[C@@H](O)CCC(C)(C)[C@@H]3[C@H](O)[C@H](OC(C)=O)[C@@]2(C)O1	inactive	26.6 µM (active) and 30.6 µM (active)	inactive and 48.6 µM (active)		26.6 µM (active) and 38.6 µM (active)	inactive	inactive	inactive		inactive	inactive				1.19 µM (active) and 969 nM (active)	23.7 µM (active) and 24.3 µM (active)		
CC(=O)[C@@]1(O)CC[C@H]2[C@@H]3C[C@H](C)C4=CC(=O)C=C[C@]4(C)[C@@]3(F)[C@@H](O)C[C@@]21C	inactive	inactive		inactive	inactive	inactive	inactive	inactive	inactive	inactive	inactive	inactive		inactive	inactive	43.3 µM (active)		
COC(=O)c1ccc(C)cc1	inactive	inactive	inactive	inactive	inactive		inactive	inactive	inactive	inactive	inactive	inactive	inactive	inactive	inactive	inactive		
Cc1cccc(Nc2ccccc2C(=O)O)c1C	inactive	inactive	inactive	inactive	inactive		21.1 µM (active) and 54.5 µM (active)	inactive		inactive				inactive	inactive	inactive and 61.1 µM (active)		
Cc1ccc(C(C)(C)C)cc1	inactive	inactive	inactive	inactive	inactive		inactive	inactive	inactive	inactive	inactive	inactive	inactive	inactive	inactive	inactive		
C=C[C@H]1CN2CC[C@H]1C[C@@H]2[C@@H](O)c1ccnc2ccc(OC)cc12	inactive	29.8 µM (active)	47.8 µM (active)	inactive	inactive					inactive				inactive	inactive	29.8 µM (active) and 60.1 µM (active)		
Clc1ccc(Sc2cc(Cl)c(Cl)cc2Cl)cc1	inactive	inactive	inactive	inactive	inactive		inactive	inactive		inactive				inactive	inactive	inactive		
NC[C@H](O)c1ccc(O)c(O)c1	inactive	23.7 µM (active) and 21.7 µM (active)	21.1 µM (active) and 17.2 µM (active)	inactive	inactive					inactive				inactive	inactive	24.3 µM (active)		
C/C=C/C(=O)N(CC)c1ccccc1C	inactive		54.5 µM (active)	inactive	inactive	inactive	inactive	inactive	inactive	inactive	inactive	inactive	inactive	inactive	inactive	inactive and 48.6 µM (active)		
Cc1ccc(/C(=C\CN2CCCC2)c2ccccn2)cc1	inactive	26.6 µM (active) and 57.3 µM (active)	inactive and 57.3 µM (active)	inactive	inactive			inactive	inactive	inactive	inactive	inactive	inactive	inactive	inactive	23.7 µM (active) and 64.3 µM (active)		
